Experimental data: the supplement of paper PMC6135742
Where a name gives a salt, the structure may show the parent alone. Whole data set: some 2,600 compounds, median “MBP+ mature oligodendrocyte number relative to DMSO vehicle control” near -0.34, cut for the highest 2% near 13. This is one part of a sample in which the highest values are shown more often than they occur.

test system: jimpy (Plp1 jimpy) mouse iPSC-derived oligodendrocyte progenitor cells; test: MBP+ mature oligodendrocyte number relative to DMSO vehicle control (SDs above negative control mean); higher = more surviving jimpy oligodendrocytes (rescue); details: 10 µM; 3 days
Method: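 Primary phenotypic screen of >3,000 bioactive compounds (Selleck L1700 and Sigma LO1280 libraries) at a single dose of 10 µM. Compounds were added to jimpy (Plp1 mutant) mouse iPSC-derived OPCs at the start of thyroid hormone-induced oligodendrocyte differentiation, one well per compound in 384-well plates. After 3 days cells were stained for MBP, Sox10 and DAPI and imaged with an Operetta system. MBP+ oligodendrocyte number and total cell number were expressed as the number of SDs above the mean of the DMSO negative control on the same plate (n=16 control wells per plate). Hits were defined as >=4 SD for oligodendrocytes and >=2 SD for total cells.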

Row | Structure (SMILES) | MBP+ mature oligodendrocyte number
1 | COc1ccc2c(c1OC)C(=O)OC2C1c2cc3c(cc2CCN1C)OCO3 (single isomer, unassigned; (+)) [(+)-Hydrastine] | 1.13
2 | CO[C@H]1CC[C@@H](O[C@H]2C[C@H]([C@]3(C)CC[C@]4(C[C@H](O)[C@@H](C)[C@@H]([C@@H](C)/C=C(\C)C(=O)[C@H](C)C[C@H](C)C(=O)O)O4)O3)O[C@]3(O[C@@H]([C@H]4O[C@@](O)(CO)[C@H](C)C[C@@H]4C)C[C@@H]3C)[C@@H]2C)O[C@@H]1C [Nanchangmycin] | < -6.7
3 | OC1CCCCC1N1CCC(c2ccccc2)CC1 (racemic) [(±)-Vesamicol hydrochloride] | 15.7
4 | CCS(=O)(=O)Nc1cccc(C(=C2CCCCC2)c2cnc[nH]2)c1 | 2.51
5 | NC(=O)c1ccc(OCC(O)CN2CC=C(c3ccc(F)cc3)CC2)cc1 (stereo not given) | 13.9
6 | N[C@]1(C(=O)O)CC[C@H](C(=O)O)C1 (racemic) [trans-(±)-ACPD] | 0.981
7 | CC(N)Cc1cccc(C(F)(F)F)c1 (single isomer, unassigned; (+)) [(+)-Norfenfluramine hydrochloride] | 0.753
8 | Cc1ccc2c(c1)C1(CCN(CCc3nc(-c4ccccc4)oc3C)CC1)OC(=O)N2 | -2.6
9 | CN1CC[C@]2(CCN3CCc4c(oc5ccccc45)[C@@H]3C2)N(C)C1=O | 1.72
10 | CN1CC[C@@]2(C)c3cc(O)ccc3N(C)C12 (single isomer, unassigned; (-)) [(-)-Eseroline fumarate] | -1.28
11 | C[N+]1(C)[C@@H]2CC(OC(=O)[C@H](CO)c3ccccc3)C[C@H]1[C@@H]1O[C@@H]12 (single isomer, unassigned; (-)) [(-)-Scopolamine methyl nitrate] | 0.539
12 | CCCC[N+]1(C)[C@@H]2C[C@@H](OC(=O)[C@H](CO)c3ccccc3)C[C@H]1[C@@H]1O[C@@H]12 (single isomer, unassigned; (-)) [(-)-Scopolamine,n-Butyl-, bromide] | -0.925
13 | CC(=O)OCC1=C(C(=O)[O-])N2C(=O)[C@@H](NC(=O)CCC[C@@H](N)C(=O)[O-])[C@H]2SC1.[Zn+2] [Cephalosporin C zinc salt] | -0.943
14 | CC(C)Oc1cccnc1N(C)C1CCN(Cc2ccccc2)CC1 | 19.1
15 | COc1ccc2[nH]c3c(c2c1)CCNC3 [6-Methoxy-1,2,3,4-tetrahydro-9H-pyrido[3,4b] indole] | -0.315
